# Experimental data taken from PubChem BioAssay AID652067 (The Scripps Research Institute Molecular Screening Center, 2013).
# The campaign covered roughly 370,000 compounds. About 5,400 (1.5%) were called active.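 How the source made its calls: active means activation above the mean of all tested compounds plus 3 SD (cut at about 5.5% in these data); inactive means the rest.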 Shown is part of a subset that was picked to be rich in actives.
# Test system: DAF-12 nuclear receptor (Haemonchus contortus)
# Assay: hcDAF-12 driven luciferase reporter activation – cell-based, luminescence, HEK293, lit1-tk-luc reporter, primary screen (AID 652067);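 further: 100% = response to 3 µM Δ7-dafachronic acid high control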
# Settings: HEK293 hcDAF-12 lit1-tk-luc reporter, at 6.8 µM, active compounds read high, 0% DMSO, 100% Δ7-dafachronic acid
row,Compound,activation
1,COc1cc2cc(CN(CCN3CCCC3)C(=O)Nc3ccccc3Cl)c(=O)[nH]c2cc1OC,-0.2% (inactive)
2,COc1ccc(SSc2ccc(OC)cc2C(=O)O)c(C(=O)O)c1,0.58% (inactive)
3,CCn1c(SCCC(C)C)nnc1-c1c[nH]c2ccccc12,-1.13% (inactive)
4,COC(=O)C[C@H]1CC[C@H]2[C@H](COc3ccc(NC(=O)C4CC4)cc3C(=O)N2C)O1,0.16% (inactive)
5,CCNC(=O)COC(=O)/C=C/c1c(C)nn(Cc2cccc(OC)c2)c1Cl,0.11% (inactive)
6,COc1ccc(C2=CN(Cc3ccccc3)C(c3ccc(OC)cc3)CC2=O)cc1 (stereo not given),-0.85% (inactive)
7,COc1ccc(OC)c(NC(=O)c2cccc(S(=O)(=O)N3CCN(C(C)=O)CC3)c2)c1,0.25% (inactive)
8,COC(=O)C1=C(C)N(Cc2cccc(C(F)(F)F)c2)C(=NCc2ccccc2)NC1c1ccccc1C(F)(F)F (stereo not given),-0.61% (inactive)
9,Nc1ncnc2c1ncn2C1OC(CO)CC1O (stereo not given),-1.72% (inactive)
10,Cc1ccc(NC(=S)NNC(=O)CSc2nnc(SCc3ccccc3Cl)s2)cc1,0.49% (inactive)
11,CC1CC(C)CN(CCCNC(=O)c2csc3c2CCCCC3)C1 (stereo not given),0.75% (inactive)
12,CC(C)Oc1c(Br)cc(Br)cc1/C=N/NC(N)=S,-4.22% (inactive)
13,CCn1c(Cc2ccc(OC)cc2)nnc1SCC(=O)Nc1ccc(N2CCOCC2)cc1,0.15% (inactive)
14,Cc1cc(OCc2cc(C(=O)NCc3cc(C(C)C)no3)no2)cc(C)c1Cl,8.95% (active)
15,Cc1ccc(C(=O)N(Cc2ccccn2)CC2CCCO2)cc1 (stereo not given),-1.39% (inactive)
16,COc1ccc(-c2cc(-c3nnc(SCc4ccc([N+](=O)[O-])cc4)n3N)[nH]n2)cc1,-4.71% (inactive)
17,CCOC(=O)C1(Cc2ccccc2)CCN(Cc2cn(C(C)=O)c3ccccc23)CC1,4.1% (inactive)
18,O=C(NCCc1cccc(F)c1)C1CCCN(c2nc3ccccc3s2)C1 (stereo not given),-1.62% (inactive)
19,Cc1c(C)n2c(SCC(=O)NC3CCCC3)nnc2[nH]c1=O,-0.71% (inactive)
20,O=C(N=C1SC2CS(=O)(=O)CC2N1c1cc(Cl)ccc1Cl)C1CC1 (stereo not given),-1% (inactive)
21,CCCCn1c(N)c(N(CCOC)C(=O)c2cccc(S(=O)(=O)N3CCCCC3)c2)c(=O)[nH]c1=O,-0.97% (inactive)
22,O=C(Nc1ccc(F)cc1)c1cc2c(s1)CCCC2,3.72% (inactive)

row,Compound,activation
1,C=CS(=O)(=O)N(Cc1nnn(Cc2ccccc2)c1Br)[C@H](C(=O)OC)C(C)C,-3.12% (inactive)
2,CC(C)[C@@H](C)/C=C/[C@@H](C)[C@H]1CC[C@@H]2[C@]1(C)CCC1[C@]23C=C[C@]2(C[C@@H](O)CC[C@]12C)N(c1ccc([N+](=O)[O-])cn1)O3 (stereo not given in full),-0.59% (inactive)
3,O=C(COC(=O)CCc1nc2ccccc2c(=O)[nH]1)Nc1ccc(N2CCOCC2)cc1,-1.31% (inactive)
4,COC(=O)[C@H](C(C)C)N(CCc1cn(Cc2ccccc2)nn1)S(=O)(=O)c1ccc(F)cc1Br,-3.41% (inactive)
5,CCc1c(C)nc2c(OC)cccc2c1Cl,-0.4% (inactive)
6,COC(=O)[C@H](CC(C)C)NS(=O)(=O)c1c(F)cccc1F,0.07% (inactive)
7,CC1CCN(c2ccc(C(=O)O)cc2NS(=O)(=O)c2ccc(Br)s2)CC1,0.68% (inactive)
8,CC(C)(C)OC(=O)N/N=C/c1ccc(C(=O)O)cc1,7.41% (active)
9,COc1ccc(-n2c(SCC(=O)Nc3ccc4c(c3)OCCO4)nnc2-c2ccc(Cl)cc2)cc1,-1.21% (inactive)
10,O=C(Nc1ccccc1C(F)(F)F)c1cc(-c2ccc(O)cc2)on1,-0.51% (inactive)
11,O=C(c1cc(-c2ccccc2O)on1)N1CCCC1,7.33% (active)
12,O=C(CSc1nnc(-c2ccccn2)n1-c1ccccc1)Nc1ccc2c(c1)OCO2,-1.02% (inactive)
13,Cc1cc(C)cc(NC(=O)C(OC(=O)c2ccc(O)cc2)c2ccccc2)c1 (stereo not given),2.07% (inactive)
14,O=C(Nc1ccccc1F)c1ccc(S(=O)(=O)N2CCCCCC2)cc1,-0.38% (inactive)
15,CN(C(=O)COC(=O)c1cc(-c2ccco2)nc2ccccc12)C1CCS(=O)(=O)C1 (stereo not given),1.58% (inactive)
16,Nc1[nH]c(/C=C2/CCCCC2n2[nH]c(=O)n(-c3ccccc3)c2=O)c(Cc2ccccc2)[n+]1Cc1ccccc1 (stereo not given),-2.89% (inactive)
17,CN1CCOC1c1ccc(C2OCCN2C)cc1 (stereo not given),-0.23% (inactive)
18,COC(=O)c1ccc(NC(=S)Nc2cccc(C)n2)cc1,1.84% (inactive)
19,Cc1ccc(N(C(=O)CNC(=O)c2ccco2)C(C(=O)NC2CCCC2)c2ccncc2)cc1 (stereo not given),0.7% (inactive)
20,O=[N+]([O-])c1cc([N+](=O)[O-])c2cccnc2c1O,3.46% (inactive)
21,COc1cccc(OC)c1C(=O)N1CCN(Cc2cccnc2)CC1,-1.19% (inactive)
22,Brc1ccc(-c2noc(-c3ccccc3)n2)o1,7.04% (active)

row,Compound,activation
1,COC(=O)[C@]12C[C@H](CC(=O)NCc3ccccc3)C(=O)N(CCC3=CCCCC3)C1=C[C@H](C(C)(C)C)O[C@@H]2C,0.06% (inactive)
2,Nc1nc2c(ncn2[C@@H]2O[C@H](C(=O)N[C@@H](Cc3ccccc3)C(=O)NCc3ccccc3)[C@@H](O)[C@H]2O)c(=O)[nH]1,1.55% (inactive)
3,C[C@H]1[C@H](NC(=O)c2cccc(N(C)C)c2)CC[C@@]23CCCN2C(=O)CCC[C@@H]13,-1.72% (inactive)
4,COc1ccccc1C(=O)CSc1nnc(-c2ccccn2)n1-c1ccccc1,-3.35% (inactive)
5,Cc1cccc(Nc2nnc(SCC(=O)c3c(N)n(C4CC4)c(=O)[nH]c3=O)s2)c1C,-1.19% (inactive)
6,CC(C)CNc1cccc2c1S(=O)(=O)N(Cc1cn(Cc3ccccc3C(F)(F)F)nn1)Cc1ccccc1O2,-1.42% (inactive)
7,O=C(NC1CCCCC1)C(c1cc2ccccc2o1)n1c(=O)c(-c2ccco2)nc2ccccc21 (stereo not given),9.06% (active)
8,Cc1ccc(SCCSc2ncccn2)cc1,7.62% (active)
9,CC(CCN1CCC(C(O)(c2ccccc2)c2ccccc2)CC1)Oc1ccc(C(F)(F)F)cc1 (stereo not given),-0.22% (inactive)
10,COc1ccc(S[C@]2(C(=O)N(C)C)CC(=O)N(c3ccc(OC)cc3)[C@@H]2c2ccc(OC)cc2)cc1,-2.06% (inactive)
11,CC(C)(C)c1ccc(C(=O)Nc2cc(Cl)c(Br)cc2C(=O)O)cc1,2.27% (inactive)
12,Cn1c(=O)c(C(=O)Nc2ncccn2)c(O)c2ccccc21,9.87% (active)
13,O=C(Nc1cccc(C(=O)O)c1)/C(=C\c1ccccc1)NC(=O)c1ccc(Br)o1,-0.49% (inactive)
14,COc1cccc(CC(=O)N2CCN(C(=O)C(=O)c3cccc(C(F)(F)F)c3)CC2)c1,1.16% (inactive)
15,Cc1cc(OC(=O)c2ccccc2Cl)ccc1N1C(=O)CCC1=O,-1.68% (inactive)
16,CC1=NCCN1S(=O)(=O)c1ccc(Br)c(C)c1,-1.01% (inactive)
17,CCOCCCNC(=O)C(NC(=O)Cc1c[nH]c2ccccc12)c1ccc(OC)cc1 (stereo not given),5.82% (active)
18,COC(=O)C1=C(C)N(Cc2ccccc2C(F)(F)F)C(=NCc2ccc(C(F)(F)F)cc2)NC1c1ccc(F)cc1 (stereo not given),-0.44% (inactive)
19,COc1cccc(-n2nc(C(=O)N3CCN(Cc4ccccc4)CC3)c3ccccc3c2=O)c1,-2.27% (inactive)
20,C=CCNc1nc(Nc2ccc(Cl)cc2)nc(OC)n1,-0.18% (inactive)
21,Cc1nn(CCOc2ccccc2)c(=O)n1-c1ccccc1F,6.6% (active)
22,O=C(N/N=C/c1ccc(OCC2COCCO2)cc1)c1ccc(Br)cc1 (stereo not given),-1.26% (inactive)

row,Compound,activation
1,Cc1cc(C)nc(NC(=S)N2CCN(c3ccc(C(F)(F)F)cn3)CC2)c1,-1.92% (inactive)
2,Fc1ccc2nc(Nc3nc4c(s3)CCCC4)sc2c1,10% (active)
3,O=C(c1ccco1)N1CCN(C(=O)c2cc(-c3ccccc3F)no2)CC1,0.36% (inactive)
4,O=C(NNC(=O)c1cc(S(=O)(=O)N2CCCCC2)ccc1Cl)c1ccccc1O,1.49% (inactive)
5,CCc1ccc(NC(=O)N2CCc3ccccc3C2)cc1,10.8% (active)
6,COc1ccc(CN2C/C(=C/c3ccccc3)N3C(=O)C[C@@H](c4ccccc4)N=C23)c(OC)c1,-1.56% (inactive)
7,CCOC(=O)CNC(=O)N(C)[C@H]1C[C@H]2c3[nH]c4c(-c5ccc6c(c5)OCO6)cccc4c3CCN2C(=O)[C@H]1[C@H](C)O,-1.87% (inactive)
8,CCN(CC)CC(=O)Nc1sc2c(c1C(=O)c1ccccc1C)CCC2,-0.3% (inactive)
9,CC(=O)Oc1ccc2c(=O)oc(-c3ccc([N+](=O)[O-])cc3)nc2c1,-2.73% (inactive)
10,COc1cccc(CN2C(=O)CCC2(C)C(=O)NC2CCCCCC2)c1 (stereo not given),-2.09% (inactive)
11,c1ccc(Cc2c(-c3ccco3)nc3c4ccccc4ccn23)cc1,12% (active)
12,CCC(C)C(=O)Nc1cc([N+](=O)[O-])ccc1Cl (stereo not given),1.23% (inactive)
13,Cc1oc(CC(C)C)c(CN2CCCC2)c1C(=O)O,-1.65% (inactive)
14,CC(C)c1ccc(C=NNc2ccc([N+](=O)[O-])cn2)cc1,9.24% (active)
15,O=C(Nc1ccc(Cl)cc1)C1c2cccc[n+]2CC(=O)N1Cc1ccc2c(c1)OCO2 (stereo not given),6.69% (active)
16,Cc1ccccc1CS(=O)(=O)Cc1ccc(C(=O)Nc2ccc(Cl)cc2)o1,-6.56% (inactive)
17,CCOC(=O)[C@]12CCCCC/C=C\1N(Cc1ccc(OC)cc1)C(=O)[C@H]2CC(=O)NCCCN1CCCC1=O,-0.09% (inactive)
18,COc1ccc(/C(O)=C2/C(=O)C(=O)N(c3nc(C)c(C)s3)C2c2ccco2)cc1 (stereo not given),1.96% (inactive)
19,O=C(CSc1nnc(-c2ccccn2)n1-c1ccc(Cl)cc1)Nc1ccccc1-c1ccccc1,-4.12% (inactive)
